Among the data in PubChem BioAssay AID556 (SRMLSC, 2006) are inhibition and outcome values, retold here.

About 320 (0.49%) of roughly 65,000 compounds were called active.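 How the source made its calls: active means the 320 compounds with the highest percent inhibition in the single-dose primary screen, excluding strongly autofluorescent ones (cut at about 32% in these data); inactive means the rest, inconclusive results apart.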 What follows is part of a selection rich in actives, with near analogues and random picks from the rest.

This assay relates to diphosphomevalonate decarboxylase (Streptococcus pneumoniae D39). As to the kind of experiment: diphosphomevalonate decarboxylase activity blockers – biochemical, PK/LDH-coupled NADH fluorescence, primary screen (AID 556).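 On inhibition: kinetic rate of NADH fluorescence loss reporting ADP formed by the decarboxylase; 0% = full reaction rate with carrier and 100% = no-substrate background rate.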 Particulars: purified DPM-DC, at 10 µM; stronger effect = higher value unless noted.
For `Cc1ccc2cc3cc(C(=O)N4CCCCCC4)oc3nc2c1`, the inhibition was 33% (active).
For the compound `O=C(Oc1ccccc1)c1ccc2nccnc2c1`, the inhibition result was “inactive”.
`CC1(C)CC(CCC(=O)Nc2ccccc2Cl)C(=O)O1` (stereo not given): the inhibition result is “inactive”.
The same measure, in the same setting: under `CC(=O)NCC(=O)N(C)C(C(=O)Nc1ccc2c(c1)OCCO2)c1ccccc1` (stereo not given) stands “inactive”.
Turning to `CCOc1ccc(-c2nnn(CC(=O)N3CCN(c4ccc(F)cc4)CC3)n2)cc1OCC`, the inhibition was 0% [measured here: pilot screen trials, stronger effect = higher value] and the compound was called inactive.
As for `CCOC(=O)c1ccc(N2C(=O)CC(N3CC(C)OC(C)C3)C2=O)cc1` (stereo not given), the inhibition entry is “inactive”.
As to `CCOC(=O)CCCNC(=O)CN1C(=O)NC(CCc2ccccc2)C1=O` (stereo not given), the inhibition result is “inactive”.
On to `O=C(O)c1ccc(-n2cccc2)cc1O`, for which the inhibition was 1% (inactive).
Same read-out and setting: under `COc1ccc(C2CC(c3ccc(Cl)cc3Cl)Nc3nc(N)nn32)cc1OC` (stereo not given) stands “inactive”.
Still for that read-out and setting: under `CCC(c1nnnn1Cc1ccccc1)N(Cc1cc2cc(OC)ccc2[nH]c1=O)CC1CCCO1` (stereo not given) stands 5% (inactive); under `Cc1cc(=O)cc(C)[nH]1`, 42% (active).
On the same count and under the same terms, under `CCOC(=O)c1sc(NC(=O)c2cc(S(=O)(=O)N3CCOCC3)ccc2C)nc1C` stands 11% (inactive).
For the compound `Cc1ccc(S(=O)(=O)N2CCCC2C(=O)NCc2ccco2)cc1` (stereo not given), the inhibition is 4% (inactive).
For the compound `Cc1nc(C)c(C(=O)Nc2cccc(C)c2C)o1`, the inhibition entry is “inactive”.
For `O=C1NC2(CCCCC2)N=C1c1ccccc1`, the inhibition entry is “inactive”.
For `CCOc1ccc(/C(O)=C2/C(=O)C(=O)N(Cc3cccnc3)C2c2ccc(N(C)C)cc2)c(C)c1` (stereo not given), the inhibition is 2% (inactive).
For the compound `O=C(O)CCCC(=O)Nc1ccccc1-n1ccnc1`, the inhibition entry is “inactive”.
As to `N#CCCN1CCN(S(=O)(=O)c2ccc(S(=O)(=O)N3CCCC3)cc2)CC1`, the inhibition is 7% (inactive).
The same measure, in the same setting: under `O=C(CSc1nnnn1C1CCCC1)Nc1ccc2c(c1)OCCO2` stands “inactive”; under `COc1ccc(S(=O)(=O)N2CCC(C(=O)N3CCc4ccccc4C3)CC2)cc1OC`, “inactive”.
On the same count and under the same terms, under `CN(CC(=O)NC1CCCCC1)S(=O)(=O)c1cccc2cccnc12` stands “inactive”; under `COc1ccc2[nH]c(=O)c(CN(CC3CCCO3)C(=O)Nc3ccccc3)cc2c1` (stereo not given), 33% (active).
As for `CCOC(=O)CNC(=O)CSc1nnc(COc2ccc(Cl)cc2)n1CC`, the inhibition is 2% (inactive).
With `COc1ccc2[nH]c(=O)c(CN(Cc3nnnn3CCc3ccccc3)CC3CCCO3)cc2c1` (stereo not given), the inhibition was 2% (inactive).
`Cc1ccc(N(C(=O)CC2NC(=O)NC2=O)C2(C(=O)NC3CCCC3)CCCCC2)cc1` (stereo not given): the inhibition result was “inactive”.
In the case of `COc1cc(Cl)c(S(=O)(=O)N2CCN(Cc3ccc4c(c3)OCO4)CC2)cc1Cl`, the inhibition result was “inactive”.
With `O=C(c1cc(-c2cccs2)on1)N1CCCCC1`, the inhibition result is “inactive”.
On the same count and under the same terms, under `CCOC(=O)CSc1nccc(N(C)C)c1C#N` stands “inactive”; under `CCOC(=O)c1ccc(N2C(=O)CC(Sc3nc(O)c(CC)c(=O)[nH]3)C2=O)cc1` (stereo not given), “inactive”.
Same read-out and setting: the result for `Cc1oc(-c2ccccc2F)nc1CS(=O)(=O)CC(=O)NCCCN(C)C1CCCCC1` reads 9% (inactive); that for `Cc1cc(C)cc(OCc2nnc(SCC(=O)OC3CCCCC3)o2)c1`, “inactive”.
In the case of `Cc1ccc(N2CCN(c3ccc(C)cc3)C2c2ccccn2)cc1`, the inhibition result is “inactive”.
Same read-out and setting: under `COc1ccc(CCNC(=O)CN2CCC(n3nnc4cc(F)ccc43)CC2)cc1OC` stands “inactive”.
The same measure, in the same setting: under `Cn1c2c(c(=O)n(C)c1=O)C1c3ccccc3OCC1C(C)(C)O2` (stereo not given) stands 10% (inactive); under `CCOC(=O)/C=c1\s/c(=C\c2ccccc2OC)c(=O)n1CC(=O)N1CCOCC1`, 4% (inactive); under `COc1ccc(-n2nnc3c(=O)n(CC(=O)N4CCC(Cc5ccccc5)CC4)cnc32)cc1`, “inactive”.
For the compound `O=C1[C@@H]2C(Cc3ccc(O)cc3)NC3(C(=O)Nc4ccc(F)cc43)[C@@H]2C(=O)N1c1ccc(F)cc1` (stereo not given in full), the inhibition entry was “inactive”.
For the compound `COc1ccc(OC)c(NC(=O)CN2CCN(C(=O)c3ccco3)CC2)c1`, the inhibition entry is “inactive”.
Same read-out and setting: under `COc1ccc(-n2c(Cc3cccn3C)nnc2SCC(=O)Nc2cc(C)cc(C)c2)cc1` stands “inactive”; under `CC(C)c1nc(-c2ccccn2)no1`, “inactive”.
`Cc1cc(=O)[nH]c(=S)[nH]1`: the inhibition result was “inactive”.
In the case of `COc1cccc(C2/C(=C(/O)c3ccncc3)C(=O)C(=O)N2CCCN(C)C)c1` (stereo not given), the inhibition is 16% (inactive).
Still for that read-out and setting: the result for `Cc1nc(SCC(=O)Nc2cc(C)on2)c2c(C)c(C)sc2n1` reads “inactive”; that for `CSc1ccc(NC(=O)N2CC(C)OC(C)C2)cc1` (stereo not given), “inactive”.
In the case of `CCOc1ccccc1N(CC(=O)Nc1ccccc1C(=O)OC)S(C)(=O)=O`, the inhibition entry is “inactive”.
`Cc1ccc(C(=O)N2CCCCCC2)cc1Br`: the inhibition entry is “inactive”.
The same measure, in the same setting: the result for `CCOC(=O)c1c(-n2cnnn2)sc(C)c1C` reads 2% (inactive); that for `O=C(c1cc(-c2cccc(O)c2)on1)N1CCc2ccccc2C1`, 1% (inactive).
As to `CC(=O)c1cc(-c2ccccc2)[nH]c1N1CCCC1`, the inhibition is 1% (inactive).

As a reminder, the inhibition is the change of the read-out against control, counted positive when it falls.
